Measured values published in PubChem BioAssay.
Activity calls are given as the source filed them.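 Rule for the calls, unless noted: active = visual image review flags a hit and inhibition of aggregation exceeds 20%; inconclusive = visual hit but inhibition at or below 20%; inactive = no hit on visual image review.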

Legend:
[1] = inhibitors of TNFa-induced NFkB p65 translocation, primary screen, imaging, HUVEC, MLSMR starter and 10KST1 sets (AID 438;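 active = inhibition above 20% together with a positive visual image hit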;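 note: compound added about 3h40 before a 20 min TNFalpha stimulation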;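 for inhibition: signal is the nuclear over cytoplasmic p65 intensity ratio per well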); conditions: HUVEC TNFa-induced p65 nuclear translocation; cell count: measured here: nuclei count (cytotoxicity indicator), at 2.08 µM; inhibition: at 2 µM, stronger effect = higher value, 0% TNFa-plus-vehicle, 100% no-TNFa wells
[2] = reduction of polyQ htt aggregates in cells – imaging, exon1htt(103Q)mCFP cells, high-content imaging, primary screen (AID 483); conditions: exon1htt(103Q)mCFP cell line, aggregate imaging, at 2 µM; inhibition of aggregation: stronger effect = higher value; nuclei count: measured here: cell count, toxicity;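 note: compound exposure lasted 3 days before fixation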;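 for nuclei count: percent of the per-plate median nuclei count of sample wells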
[3] = endothelial E-selectin expression blockers – imaging, HUVEC, immunofluorescence, MLSMR starter and 10KST1 sets, primary screen (AID 487;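 active = visually confirmed hit in the image check and inhibition above 20%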;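 for inhibition: signal is fraction of cell area covered by stained E-selectin grains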;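 for nuclei count: 100% = median nuclei count of all wells on the same plate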); conditions: HUVEC TNFalpha-induced E-selectin immunofluorescence imaging, at 2 µM; inhibition: stronger effect = higher value; nuclei count: measured here: cell number, toxicity
[4] = target: Voltage-gated potassium channel subunit beta-2 (Rattus norvegicus) (UniProt P62483); assay: inhibitors of rat Kvbeta2 reductase activity – biochemical, NADPH fluorescence, primary screen (AID 622;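 active = fluorescence slope higher than the sample average by over 3 SD, cut at about -0.22 in these data, passing the limit was not always enough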;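 note: slope of raw intensity against log time taken from 70 to 1610 s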); conditions: recombinant KvBeta, 4-cyanobenzaldehyde reduction, at 10 µM, stronger effect = higher value
Chain of Voltage-gated potassium channel subunit beta-2 (Rattus norvegicus) (P62483 whole entry, looked up): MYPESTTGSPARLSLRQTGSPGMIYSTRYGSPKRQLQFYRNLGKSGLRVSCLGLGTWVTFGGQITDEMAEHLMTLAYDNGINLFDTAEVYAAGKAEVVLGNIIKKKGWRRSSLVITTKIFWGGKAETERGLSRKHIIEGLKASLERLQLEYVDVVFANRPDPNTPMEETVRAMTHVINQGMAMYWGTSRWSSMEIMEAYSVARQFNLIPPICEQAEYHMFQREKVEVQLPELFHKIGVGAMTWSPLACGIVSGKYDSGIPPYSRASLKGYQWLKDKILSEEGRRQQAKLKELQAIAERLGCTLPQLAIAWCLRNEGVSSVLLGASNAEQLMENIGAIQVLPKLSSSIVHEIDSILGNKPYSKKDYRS

[5] = target: Voltage-gated potassium channel subunit beta-2 (Rattus norvegicus) (UniProt P62483); assay: enhancers of rat Kvbeta2 NADPH turnover – biochemical, NADPH fluorescence, primary screen (AID 623;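 active = NADPH fluorescence slope more negative than the mean of all samples by about 3 SD, 99.7% confidence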;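 note: fluorescence intensity change per second fitted from 20 to 320 s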); conditions: Recombinant KvBeta, NADPH fluorescence decrease slope, 10 min; at 10 µM; stronger effect = lower value
[6] = target: Alpha-2C adrenergic receptor (Homo sapiens) (UniProt P18825); assay: compounds altering alpha2C-coupled GIRK flux – cell-based, HEK293 alpha2C/GIRK1/2, thallium flux, primary screen (AID 624;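 active = fluorescence slope after compound addition differing from the mean of all screened samples at 99.7% confidence, in either direction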;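 note: slope of fluorescence ratio to pre-addition baseline per second over 15 to 24 s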); conditions: thallium flux BTC fluorescence, at 10 µM, actives lie on both sides
Chain of Alpha-2C adrenergic receptor (Homo sapiens) (P18825 whole entry, looked up): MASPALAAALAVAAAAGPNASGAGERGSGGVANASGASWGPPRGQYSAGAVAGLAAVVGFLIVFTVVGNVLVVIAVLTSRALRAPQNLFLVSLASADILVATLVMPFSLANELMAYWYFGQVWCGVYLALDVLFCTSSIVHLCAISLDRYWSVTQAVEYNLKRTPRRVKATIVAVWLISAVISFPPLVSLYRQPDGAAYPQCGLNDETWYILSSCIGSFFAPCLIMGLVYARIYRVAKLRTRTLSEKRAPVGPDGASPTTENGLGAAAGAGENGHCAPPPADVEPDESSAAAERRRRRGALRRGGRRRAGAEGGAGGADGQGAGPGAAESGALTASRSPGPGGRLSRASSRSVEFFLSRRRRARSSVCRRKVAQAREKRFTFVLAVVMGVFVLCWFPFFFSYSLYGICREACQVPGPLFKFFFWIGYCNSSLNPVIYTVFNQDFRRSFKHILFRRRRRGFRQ

[7] = blockers of RIG-like receptor reporter activation – cell-based, Sendai virus stimulus, luciferase, 10K MLSCN set, TLR/RLR signaling modifier project, primary screen (AID 602276;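 active = inhibition at or above 50% at 10 µM; inactive = inhibition below 50%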;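 note: firefly luciferase from ISG56 promoter only with Renilla not read in this screen; 0% = Sendai virus plus DMSO and 100% = medium plus DMSO without virus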); conditions: HEK293 RL24 IRF3 luciferase reporter, at 10 µM, stronger effect = higher value
[8] = TLR3 IRF3 reporter activation blockers – cell-based, poly I:C stimulus, luciferase, 10K MLSCN set, primary screen (AID 602277;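 active = inhibition of the reporter signal at or above 50%; inactive = inhibition below 50%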); conditions: HEK293-TLR3 RL24 IRF3 luciferase reporter, at 10 µM, stronger effect = higher value

| SMILES | cell count [1] | inhibition [1] | inhibition of aggregation [2] | nuclei count [2] | inhibition [3] | nuclei count [3] | fluorescence slope [4] | NADPH fluorescence slope [5] | slope [6] | inhibition [7] | inhibition [8] |
| --- | --- | --- | --- | --- | --- | --- | --- | --- | --- | --- | --- |
| CC1(C)CC(=O)CC(C)(C)N1OC(=O)c1ccccn1 | 362 | 1% (inactive) | -6.4% (inactive) | 97.7% | -4.9% (inactive) | 102% | -0.495 (inactive) | 2e-05 (inactive) | 0.00619 (inactive) | -2.81% (inactive) | 25.3% (inactive) |
| O=C1c2ccccc2C(Nc2ccc3c(c2)OCO3)N1Cc1ccc2c(c1)OCO2 (configuration not stated) | 529 | -8.5% (inactive) | -8.3% (inactive) | 63.8% | -0.3% (inactive) | 107% | -0.398 (inactive) | -2.6e-05 (inactive) | 0.00394 (inactive) | -3.95% (inactive) | 27.2% (inactive) |
| Cc1ccc(O)c(-c2cc(C(=O)Nc3ccc(S(=O)(=O)N4CC(C)OC(C)C4)cc3)[nH]n2)c1 (configuration not stated) | 371 | 6.2% (inactive) | 0.4% (inactive) | 97.2% | 0.1% (inactive) | 92.7% | -0.478 (inactive) | -0.000199 (inactive) | 0.00494 (inactive) | 22.4% (inactive) | 43.5% (inactive) |
| Cn1c(=O)[nH]c(=O)c2c1nc(N1CCCCC1)n2CCSc1ncccn1 | 637 | -11.8% (inactive) | -16.6% (inactive) | 93% | -20.6% (inactive) | 122% | -0.438 (inactive) | -6.7e-05 (inactive) | 0.00492 (inactive) | 10% (inactive) | 25.5% (inactive) |
| Cn1c(=O)c2c(-c3ccncc3)c3c(nc2n(C)c1=O)-c1ccccc1C3=O | 637 | 0% (inactive) | -3.3% (inactive) | 98.9% | -113% (inactive) | 136% | -0.497 (inactive) | 4.5e-05 (inactive) | 0.00591 (inactive) | 14.2% (inactive) | 22.4% (inactive) |
| O=c1c2ccccc2nc(SCc2cn3ccsc3n2)n1-c1ccc(F)cc1 | 607 | 6.1% (inactive) | 9% (inactive) | 103% | 59.6% (active) | 71.6% | -0.626 (inactive) | 1.8e-05 (inactive) | 0.00521 (inactive) | 23.9% (inactive) | 22.8% (inactive) |
| O=C(CSc1nnc(SCc2ccc(Cl)cc2)s1)N1CCN(C(=O)c2ccco2)CC1 | 236 | 42.2% (active) | -21.7% (inactive) | 116% | -194% (inactive) | 152% | -0.519 (inactive) | -0.000144 (inactive) | 0.00593 (inactive) | -1.92% (inactive) | -7.44% (inactive) |
| Cc1ccc(C(=O)OCC(=O)Nc2ccc3c(c2)OCO3)o1 | 429 | 14.6% (inactive) | 17.6% (inactive) | 99.5% | 8.1% (inactive) | 112% | -0.595 (inactive) | -5.5e-05 (inactive) | 0.00785 (inactive) | -15.7% (inactive) | -12.9% (inactive) |
| Cn1c(=O)c2c(nc(CN3CCc4ccccc4C3)n2Cc2cccc(Cl)c2)n(C)c1=O | 646 | 8% (inactive) | 0.6% (inactive) | 102% | -22.8% (inactive) | 124% | -0.575 (inactive) | -4.8e-05 (inactive) | 0.00753 (inactive) | 19.5% (inactive) | -58.7% (inactive) |
| Cc1ccc(Cn2c(=O)c3ccccc3n3c(CCC(=O)O)nnc23)cc1 | 681 | -13.4% (inactive) | -2.1% (inactive) | 90% | -55.9% (inactive) | 116% | -0.554 (inactive) | 1.7e-05 (inactive) | 0.00669 (inactive) | 0.88% (inactive) | 12.6% (inactive) |
| COc1cc(C2c3c(n[nH]c3C)C(=O)N2c2ccc(C)cc2)ccc1O (configuration not stated) | 335 | -8.1% (inactive) | -6% (inactive) | 86.3% | -34.1% (inactive) | 112% | -0.586 (inactive) | -2.8e-05 (inactive) | 0.00346 (inactive) | 3.65% (inactive) | -2.36% (inactive) |
| CN(C)CCCN1C(=O)c2oc3ccc(Cl)cc3c(=O)c2C1c1cccnc1 (configuration not stated) | 611 | -3.3% (inactive) | -16.3% (inactive) | 112% | -27% (inactive) | 122% | -0.546 (inactive) | -5.3e-05 (inactive) | 0.00766 (inactive) | 13.5% (inactive) | 39% (inactive) |
| COc1ccc(CCNC(=O)CN(c2ccccc2OC)S(C)(=O)=O)cc1 | 723 | -3.4% (inactive) | 33.6% (inactive) | 87.7% | -41.9% (inactive) | 98.4% | -0.427 (inactive) | -0.000127 (inactive) | 0.00571 (inactive) | 15.7% (inactive) | 27.5% (inactive) |
| CC1CCCN(c2ccc(C(=O)NCc3cccs3)cn2)C1 (configuration not stated) | 632 | -14.3% (inactive) | -22.9% (inactive) | 112% | -67.5% (inactive) | 139% | -0.614 (inactive) | -6.9e-06 (inactive) | 0.00612 (inactive) | -37.8% (inactive) | -71.3% (inactive) |
| O=C(CSc1nc2cc(Cl)ccc2s1)N1CCN(C(=O)c2ccco2)CC1 | 725 | 2.4% (inactive) | 15.7% (inactive) | 97.9% | -126% (inactive) | 141% | -0.482 (inactive) | -5.8e-05 (inactive) | 0.00555 (inactive) | 21.6% (inactive) | 27.6% (inactive) |
| CCSc1nc2ccccc2n1CCC(=O)O | 615 | -62.2% (inactive) | 1.9% (inactive) | 85.7% | -96.2% (inactive) | 111% | -0.49 (inactive) | -0.000157 (inactive) | 0.00453 (inactive) | 10.2% (inactive) | 18.3% (inactive) |
| CN1CCN(c2ncnc3c2cnn3-c2ccc(Cl)cc2)CC1 | 688 | -8.5% (inactive) | -0.6% (inactive) | 116% | -27.8% (inactive) | 122% | -0.591 (inactive) | 1.6e-05 (inactive) | 0.00771 (inactive) | 15.5% (inactive) | 6.85% (inactive) |
| CCOc1ccccc1C1CC(=O)Nc2cc3c(cc21)OCO3 (configuration not stated) | 266 | 14.4% (inactive) | -18.8% (inactive) | 86.9% | -9.8% (inactive) | 98.7% | -0.38 (inactive) | -4.6e-05 (inactive) | 0.00457 (inactive) | 3.25% (inactive) | 40.2% (inactive) |
| CC(C)OC(=O)CSc1nnc(-c2ccco2)n1N | 618 | 0% (inactive) | 7.4% (inactive) | 93.2% | -1% (inactive) | 97.5% | -0.422 (inactive) | -2.8e-05 (inactive) | 0.00405 (inactive) | 0.828% (inactive) | 17% (inactive) |
| O=C(CSc1nnc(C2COc3ccccc3O2)o1)N1CCCc2ccccc21 (configuration not stated) | 438 | -1.8% (inactive) | 0.8% (inactive) | 87.9% | -80.9% (inactive) | 136% | -0.298 (inactive) | -4e-06 (inactive) | 0.00363 (inactive) | 12.5% (inactive) | 34.9% (inactive) |
| CCC(C(=O)Nc1ncccn1)(C(F)(F)F)C(F)(F)F | 218 | 2% (inactive) | 25.4% (inactive) | 93.4% | -2.6% (inactive) | 110% | -0.499 (inactive) | 5.3e-05 (inactive) | 0.00586 (inactive) | -24.5% (inactive) | -0.327% (inactive) |
| CN(C)c1ccc(C(=O)OCC(=O)NC2CCCCC2)cc1 | 548 | -0.3% (inactive) | 4.3% (inactive) | 90.3% | -46.5% (inactive) | 110% | -0.475 (inactive) | -3.6e-05 (inactive) | 0.00547 (inactive) | 16.6% (inactive) | 10.9% (inactive) |
| O=C(Nc1cc(C(F)(F)F)ccc1Cl)C1CCN(c2nnc(-n3cccc3)s2)CC1 | 329 | -2.9% (inactive) | 6.1% (inactive) | 84.2% | -114% (inactive) | 126% | -0.39 (inactive) | -5.6e-05 (inactive) | 0.00662 (inactive) | 17.2% (inactive) | 9.28% (inactive) |
| O=C(NCCN1CCOCC1)C1CCC(=O)N1Cc1ccccc1Cl (configuration not stated) | 648 | -11.4% (inactive) | 7.5% (inactive) | 92.1% | 6.7% (inactive) | 87.7% | -0.512 (inactive) | 2e-07 (inactive) | 0.00614 (inactive) | 10.4% (inactive) | 21% (inactive) |
| O=C(C1CCN(c2nnc(-n3cccc3)s2)CC1)N1CCN(Cc2ccc3c(c2)OCO3)CC1 | 707 | -9.2% (inactive) | -39.4% (inactive) | 115% | -56.3% (inactive) | 113% | -0.593 (inactive) | -2e-05 (inactive) | 0.00596 (inactive) | -2.25% (inactive) | -31.5% (inactive) |
| COCCCNC(=O)CCCn1c(=O)c2ccccc2n(CC(=O)Nc2c(C)cccc2C)c1=O | 709 | -4.7% (inactive) | -15.7% (inactive) | 105% | -64% (inactive) | 99.1% | -0.505 (inactive) | 2.2e-05 (inactive) | 0.00674 (inactive) | 8.62% (inactive) | 32.1% (inactive) |
| C=CCNC(=O)c1ccc(Cl)cc1Cl | 344 | 1.6% (inactive) | -21.2% (inactive) | 87.7% | -31.6% (inactive) | 91.8% | -0.478 (inactive) | -4.6e-05 (inactive) | 0.00715 (inactive) | 0.0277% (inactive) | 23.8% (inactive) |
